{
  "source": "the supplement of paper PMC3334620",
  "note": "The full ranking holds about 33,000 sequences; the median of “E-score (-0.5 to 0.5)” is about -0.035, and the highest 2% start at about 0.35. For the sample, the highest values were picked, then their nearest neighbours and some sequences at random.",
  "data": [
    {"target": "T1, Pdr3 (UniProt P33200)", "T1 sequence": "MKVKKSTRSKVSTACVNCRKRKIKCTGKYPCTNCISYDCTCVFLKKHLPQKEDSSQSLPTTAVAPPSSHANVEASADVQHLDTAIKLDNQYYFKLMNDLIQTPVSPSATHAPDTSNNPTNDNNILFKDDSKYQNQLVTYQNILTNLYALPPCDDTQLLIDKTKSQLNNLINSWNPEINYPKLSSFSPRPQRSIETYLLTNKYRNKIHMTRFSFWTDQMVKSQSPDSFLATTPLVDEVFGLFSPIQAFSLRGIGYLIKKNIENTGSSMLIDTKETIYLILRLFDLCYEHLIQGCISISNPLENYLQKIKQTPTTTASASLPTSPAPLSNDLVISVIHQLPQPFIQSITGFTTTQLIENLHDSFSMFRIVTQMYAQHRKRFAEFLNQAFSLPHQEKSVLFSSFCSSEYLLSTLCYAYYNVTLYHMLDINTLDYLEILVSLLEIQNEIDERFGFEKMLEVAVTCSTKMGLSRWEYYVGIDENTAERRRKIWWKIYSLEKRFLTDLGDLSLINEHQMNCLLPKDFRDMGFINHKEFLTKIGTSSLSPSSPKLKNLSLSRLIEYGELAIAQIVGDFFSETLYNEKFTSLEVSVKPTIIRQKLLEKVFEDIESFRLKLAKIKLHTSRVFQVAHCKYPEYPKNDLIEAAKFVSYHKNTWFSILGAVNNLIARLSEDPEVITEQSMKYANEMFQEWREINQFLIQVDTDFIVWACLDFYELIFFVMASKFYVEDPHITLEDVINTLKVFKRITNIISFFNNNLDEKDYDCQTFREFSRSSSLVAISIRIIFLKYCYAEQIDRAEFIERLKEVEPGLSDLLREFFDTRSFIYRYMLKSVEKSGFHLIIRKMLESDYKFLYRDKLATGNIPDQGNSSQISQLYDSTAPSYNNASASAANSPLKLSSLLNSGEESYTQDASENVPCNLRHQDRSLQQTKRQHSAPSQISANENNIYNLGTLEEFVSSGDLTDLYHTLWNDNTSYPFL", "assay": "PBM E-score (8-mer binding enrichment) (E-score (-0.5 to 0.5)); higher = stronger / more preferred TF binding", "conditions": "protein concentration: 200 nM; construct: GST-full length", "method_in_brief": "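Detection of bound protein used fluorescent anti-GST, with scans normalised by masliner. The proteins were GST-tagged yeast transcription factors applied at about 100-200 nM to universal all-10-mer Agilent arrays made double-stranded by primer extension. Each ungapped eight-base word, pooled with its reverse complement, was scored with an E-score from the Universal PBM Analysis Suite.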", "values": [
      {"sequence": "CGCGGATC", "PBM E-score": 0.431},
      {"sequence": "ACTGGAAC", "PBM E-score": 0.0779},
      {"sequence": "CGTAGAGA", "PBM E-score": -0.182},
      {"sequence": "CCGGAGTC", "PBM E-score": 0.384},
      {"sequence": "CAACCGCC", "PBM E-score": 0.0754},
      {"sequence": "CGAGATAC", "PBM E-score": 0.128},
      {"sequence": "CTACTCCA", "PBM E-score": -0.162},
      {"sequence": "GGGATCCA", "PBM E-score": 0.222},
      {"sequence": "CCCGCAGG", "PBM E-score": 0.142},
      {"sequence": "ATCCCAGA", "PBM E-score": -0.204},
      {"sequence": "ATTGTGGC", "PBM E-score": 0.0289},
      {"sequence": "CCGGGCTC", "PBM E-score": 0.224},
      {"sequence": "CGGAACCA", "PBM E-score": 0.483},
      {"sequence": "CTTCCGTA", "PBM E-score": 0.379},
      {"sequence": "GCCCAGAC", "PBM E-score": -0.222},
      {"sequence": "TCGGAAAA", "PBM E-score": 0.4},
      {"sequence": "AGAAGCAC", "PBM E-score": -0.185},
      {"sequence": "CGGACGAC", "PBM E-score": 0.196},
      {"sequence": "CGGAACTC", "PBM E-score": 0.452},
      {"sequence": "TAACGGAA", "PBM E-score": 0.453},
      {"sequence": "ACACTAGT", "PBM E-score": -0.167},
      {"sequence": "ATGTTGCG", "PBM E-score": 0.091},
      {"sequence": "GCTCCGTA", "PBM E-score": 0.32},
      {"sequence": "ATCCGTGC", "PBM E-score": 0.267},
      {"sequence": "AGGCGTAC", "PBM E-score": -0.182},
      {"sequence": "GTGGCGAA", "PBM E-score": 0.106},
      {"sequence": "CAACCCGG", "PBM E-score": 0.293},
      {"sequence": "CCTATGGA", "PBM E-score": -0.127},
      {"sequence": "ATGCGGAC", "PBM E-score": 0.134},
      {"sequence": "CGCCGGCC", "PBM E-score": 0.32},
      {"sequence": "GCACCGGA", "PBM E-score": 0.377},
      {"sequence": "AGACTCGG", "PBM E-score": -0.099},
      {"sequence": "AACGGAGT", "PBM E-score": 0.373},
      {"sequence": "TACCGGAA", "PBM E-score": 0.44},
      {"sequence": "AATTTGTG", "PBM E-score": 0.159},
      {"sequence": "GATCCACC", "PBM E-score": -0.0343},
      {"sequence": "AGCGAACG", "PBM E-score": -0.134},
      {"sequence": "CCCCGACA", "PBM E-score": 0.0765},
      {"sequence": "AGGGAAAT", "PBM E-score": -0.115},
      {"sequence": "TACGACTA", "PBM E-score": -0.179},
      {"sequence": "CATGATTA", "PBM E-score": 0.0563},
      {"sequence": "CTGAAATC", "PBM E-score": 0.0707},
      {"sequence": "ATGCTCTA", "PBM E-score": -0.211},
      {"sequence": "GTCCCTGA", "PBM E-score": -0.23},
      {"sequence": "AGTGTTCC", "PBM E-score": 0.301},
      {"sequence": "GGAACGCA", "PBM E-score": 0.275},
      {"sequence": "AGGCATTA", "PBM E-score": -0.12},
      {"sequence": "CCACCGGG", "PBM E-score": 0.257},
      {"sequence": "CCCCGGAG", "PBM E-score": 0.355},
      {"sequence": "CCCGTGGC", "PBM E-score": 0.233},
      {"sequence": "AAACGGAA", "PBM E-score": 0.469},
      {"sequence": "GCGCCGGA", "PBM E-score": 0.384},
      {"sequence": "ATCCCACC", "PBM E-score": 0.266},
      {"sequence": "CATCCGGC", "PBM E-score": 0.295},
      {"sequence": "CTCCGTTC", "PBM E-score": 0.367},
      {"sequence": "AGCGGGGA", "PBM E-score": 0.0517},
      {"sequence": "TATCGGGA", "PBM E-score": 0.228},
      {"sequence": "CTTGCCTC", "PBM E-score": 0.0139},
      {"sequence": "CGCGGACC", "PBM E-score": 0.437},
      {"sequence": "GGGAACGA", "PBM E-score": 0.0381},
      {"sequence": "ACCGGAGC", "PBM E-score": 0.356},
      {"sequence": "CATTCCGG", "PBM E-score": 0.451},
      {"sequence": "CTTCGCCC", "PBM E-score": 0.0168},
      {"sequence": "CCCCGCAG", "PBM E-score": 0.225},
      {"sequence": "ACCAGTAT", "PBM E-score": 0.0888},
      {"sequence": "CCCACGGC", "PBM E-score": 0.0935},
      {"sequence": "AGCACCAA", "PBM E-score": -0.0317},
      {"sequence": "CCTCGGCA", "PBM E-score": 0.238},
      {"sequence": "GCCTCATA", "PBM E-score": 0.0142},
      {"sequence": "GAGCCGCA", "PBM E-score": 0.044},
      {"sequence": "GTGGATAA", "PBM E-score": 0.0146},
      {"sequence": "TCGGGAAA", "PBM E-score": 0.309},
      {"sequence": "TAATGCAA", "PBM E-score": -0.241},
      {"sequence": "CAGGATCC", "PBM E-score": 0.0521},
      {"sequence": "ACCTTAGT", "PBM E-score": -0.174},
      {"sequence": "TTCGGAAA", "PBM E-score": 0.391},
      {"sequence": "CCGGATCA", "PBM E-score": 0.389},
      {"sequence": "CAGGCGGG", "PBM E-score": 0.0666},
      {"sequence": "ACCCGGGC", "PBM E-score": 0.424},
      {"sequence": "ACTATCCC", "PBM E-score": 0.165},
      {"sequence": "ATCTCGGG", "PBM E-score": 0.278},
      {"sequence": "GGACGGAC", "PBM E-score": 0.293},
      {"sequence": "CGGGAAAC", "PBM E-score": 0.309},
      {"sequence": "CGGACTCA", "PBM E-score": 0.31},
      {"sequence": "GGAACTAA", "PBM E-score": 0.296},
      {"sequence": "AGGGAATG", "PBM E-score": -0.0936},
      {"sequence": "CGCGGGAC", "PBM E-score": 0.444},
      {"sequence": "ATGGAAGC", "PBM E-score": 0.179}
    ]}
  ]
}
